EWS-Fli block: EWS/Fli transcriptional activity inhibition; A673 NR0B1-luciferase reporter, viability-normalised; hit rate 0.67% among 350,000; inhibition, % at 12.6 µM;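 active = mean inhibition of at least 50% after viability correction, with every replicate also passing that limit; inconclusive = mean reaches 50% but only one of two replicates passes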;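 also: firefly luciferase signal divided by Alamar Blue viability fluorescence both relative to DMSO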
PAX8 reporter: inhibitors of PAX8 transcriptional activity in RMG-I cells. RMG-I TPO-luciferase reporter, SteadyGlo, 24 h. hit rate 1.2% among 360,000. inhibition, % at 12.6 µM;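 active = mean replicate inhibition at least 60% with every replicate also reaching 60%; inconclusive = only one of the two criteria is met; inactive = mean below 60% and not all replicates reaching 60%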;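 also: luciferase light reporting Pax8 driven TPO promoter activity; plate controls were median of neutral control wells for no effect and mitoxantrone controls for full effect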
miR122 inh: miR-122 inhibition in Huh7 cells; Huh7 miR-122 Renilla luciferase sensor, 48 h; neutral wells = 0, positive control = 100; activation (reporter increase), % at 12.5 µM; hit rate 0.3% among 340,000; AID 602342;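 active = mean replicate activation score at least 90 and every replicate individually at or above 90; inconclusive = only one of the two criteria met; inactive = neither criterion met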;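 also: higher luciferase means less miR-122 activity so hits act as miR-122 inhibitors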
HIV Env fusion: HIV envelope-mediated fusion inhibition; HeLa-JRFL Env/CEM21 cell fusion, luciferase; inhibition, % at 12.3 µM; hit rate 1.1% among 360,000; AID 651610;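 active = mean replicate inhibition score of at least 50 and every replicate individually at or above 50; inconclusive = only one of the two criteria met; inactive = mean below 50 and not all replicates reaching 50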;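 also: 0% = plate neutral controls and 100% = maraviroc near 300 nM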
GSIS activator: GLuc luminescence reporter in INS-1E cells, primary screen for activators of glucose-dependent secretion of insulin. INS-1E GLuc reporter insulin secretion, 2-3 h. activation, % at 16.6 µM. hit rate 0.61% among 370,000. AID 743287;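 active = lowest replicate activation of at least 40%, so every replicate reaches that level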;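 also: 0% = median of neutral control wells and 100% = median of IBMX positive control wells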
C2C12 statin: suppression of simvastatin myotoxicity | rescue of ATP level, % at 7.49 µM | C2C12 myotubes + simvastatin, ATP luminescence, 48 h; scaled: DMSO 0, geranylgeraniol control 100 | hit rate 0.78% among 330,000;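 active = mean ATP rescue above about 67%, or every replicate alone reaching that limit, limit read from the data, passing the limit was not always enough; inconclusive = no clear call, values can overlap the other calls; inactive = mean under the limit and some replicate under it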;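 also: myotubes were challenged with 10 µM simvastatin during compound exposure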
* marks the source's active call; other numbers are inactive results; ? = inconclusive; nt = not tested or not shown; ! = repeats disagree; [ ] = dose if it differs, or a comment. Compounds with a hit are over-represented: about 3.1% of the library has one in this group of screens.

SMILES	EWS-Fli block	PAX8 reporter	miR122 inh	HIV Env fusion	GSIS activator	C2C12 statin
C[C@H](CO)N1C[C@H](C)[C@@H](CN(C)Cc2ccc(C(F)(F)F)cc2)OCCCC[C@H](C)Oc2ccc(NS(=O)(=O)c3ccc(Cl)cc3)cc2C1=O	19	99*	8[16.7 µM]	55*[16.7 µM]	-18	nt
COc1ccc(N2CCN(C(c3cc(OC)ccc3OC)c3nnnn3CC3CCCO3)CC2)cc1 (configuration not stated)	nt	nt	28	nt	nt	79*
COc1cccc(CNC(=O)N[C@@H](CC(C)C)C(=O)O)c1	nt	nt	-5	nt	50*	-5
COc1ccc2c3c(n(C)c2c1)[C@H](CO)NCC31CN(Cc2ccc(-c3ccccn3)cc2)C1	15	2	nt	nt	21	nt
COC(=O)c1ccccc1NC(=O)c1nc(S(=O)(=O)Cc2ccccc2)ncc1Cl	63*	-11	9	1	21	-141
CCNC(=O)Nc1ccc2c(c1)C(=O)N(C)[C@@H]1CC[C@@H](CC(=O)NCc3ccc(F)cc3)O[C@@H]1CO2	0	8	-9[16.7 µM]	-4[16.7 µM]	0	-9
O=C(C[C@H]1CC[C@@H](NS(=O)(=O)c2ccccc2)[C@@H](CO)O1)N1CCc2ccccc2C1	4	7	nt	12[16.7 µM]	2	7
C[C@H](CO)N1C[C@H](C)[C@H](CN(C)S(=O)(=O)c2ccccc2)Oc2ncc(/C=C/c3ccccc3)cc2C1=O	12	nt	-12[16.7 µM]	74*[16.7 µM]	4	13
C[C@H]1CCCCO[C@@H](CN(C)S(=O)(=O)c2ccc(F)cc2)[C@@H](C)CN([C@@H](C)CO)C(=O)c2cc(NS(=O)(=O)c3cn(C)cn3)ccc2O1	5	7	4[16.7 µM]	-12[16.7 µM]	-6	nt
CC1CCCN(c2ncnc3c2cnn3-c2ccccc2)C1 (configuration not stated)	69*	25	-1	-38	-18	-22
CC1CCCN(C(=O)C(C)Sc2nc(-c3ccccc3)cc(C(F)(F)F)n2)C1 (configuration not stated)	nt	nt	-1	57*	nt	30
Cc1ccccc1OCc1nnc(SCc2cc(=O)[nH]c3ccccc23)n1-c1ccccc1	12	71*	6	nt	6	-3
CN(Cc1ccc(F)cc1)C(=O)c1cccc(S(=O)(=O)N2CCN(Cc3ccccc3)CC2)c1	8	8	4	3	-37	-39
CS(=O)(=O)c1ccc(C(=O)OCC(=O)Nc2cccnc2Cl)cc1[N+](=O)[O-]	nt	nt	nt	nt	118*	3
C[C@@H]1CN([C@H](C)CO)C(=O)c2cc(C#CC3CC3)cnc2O[C@H]1CN(C)Cc1ccccn1	2	nt	5[16.7 µM]	-11[16.7 µM]	22	5
CCN1CCN(CCCNC(=O)c2ccc3c(c2)NC(=O)/C(=C\c2cccc(C)c2)S3)CC1	60*	3	3	12	7	-2
N#Cc1ccc(S(=O)(=O)N2CCCN(c3nc4ccc(Cl)cc4s3)CC2)cc1	20	15	-1	55*	-3	4
COc1ccc(CCNc2ncnc3sccc23)cc1OC	2	77*	nt	13	-53	nt
CNC[C@H]1OCCCC[C@@H](C)Oc2ccc(NC(=O)Nc3c(C)noc3C)cc2C(=O)N([C@H](C)CO)C[C@H]1C	-8	-8	3[16.7 µM]	-14[16.7 µM]	2	7
COc1cc2sc(-c3ccccc3OC)c(-c3ccc(O)cc3)c2cc1OC	-2	4	-2	2	1	-57
CC(C)NC(=O)Nc1ccc2c(c1)C(=O)N(C)C[C@H](C)[C@H](CN(C)S(C)(=O)=O)O2	nt	nt	nt	nt	-12	nt
CNC(=O)C[C@@H]1CC[C@@H]2[C@H](COc3ccc(NS(=O)(=O)c4cccc(F)c4)cc3C(=O)N2C)O1	-6	-3	-3[16.7 µM]	6[16.7 µM]	3	7
CCC1CCCCN1S(=O)(=O)c1ccc(NC(=O)C2CCN(C(=O)c3ccco3)CC2)cc1 (configuration not stated)	4	64*	-2	-2	-13	nt
OC(CCN1CCCCC1)(c1ccccc1)c1ccccc1	4	-9	-8	1	nt	-2
CC(C)NC(=O)N(C)C[C@@H]1Oc2ccc(NS(=O)(=O)c3ccc(F)cc3)cc2CC(=O)N([C@@H](C)CO)C[C@@H]1C	0	-10	0[16.7 µM]	nt	8	-7
SMILES	EWS-Fli block	PAX8 reporter	miR122 inh	HIV Env fusion	GSIS activator	C2C12 statin
O=C1/C(=C/c2cccs2)NC(=S)N1C1CC1	-2	11	-1	-7	47*	-1
CN1C(=O)c2cccc3c(S(N)(=O)=O)ccc1c23	5	16	-5	6	-5	-12
CCOC(=O)c1c(NC(=O)c2ccccc2N(C)S(=O)(=O)c2ccccc2)sc2c1CCCC2	?	28	162*	24	2	nt
CCOc1ccc(/C=C2\CCC(C3CCCC3)C2=O)cc1OC (configuration not stated)	-65	-47	nt	-1	3	4
CCNC(=O)[C@H]1[C@H](CO)[C@H]2Cn3c(ccc(-c4ccccc4)c3=O)[C@@H]1N2C(=O)CC1CC1	6	nt	nt	nt	-6	nt
CCS(=O)(=O)N1CCC2(CC1)CN(Cc1cccnc1)[C@@H](CO)c1c2c2ccc(OC)cc2n1C	-9	-15	nt	nt	7	nt
O=C(O)c1cccc(COc2ccccc2Cl)c1	86*	nt	8	nt	12	-10
OC[C@H]1[C@H](c2ccc(C#CC3CCCC3)cc2)[C@@H]2CN(CCC(F)(F)F)CCCCN12	33	-29	-26[16.7 µM]	nt	24	-10
[O-]/C(=C(\C(=S)NCc1ccccc1)[n+]1ccccc1)c1ccc(Cl)s1	-9	14	173*	-3	10	4
COc1ccc(NC(=O)c2nc(C)c(C3(C)CC(c4cccnc4)=NO3)s2)cc1 (configuration not stated)	68*	26	25	-309	1	-10
C[C@@H]1CN([C@@H](C)CO)C(=O)c2cc(NC(=O)Nc3ccc(C(F)(F)F)cc3)ccc2O[C@@H]1CN(C)Cc1ccc(-c2ccccc2)cc1	15	nt	-3[16.7 µM]	-6[16.7 µM]	-3	nt
C=CC[n+]1c(/C=C2\C=Cc3cc(C)ccc3N2CC)ccc2ccccc21	23	88*	nt	23	-81	nt

Bioassay records from PubChem.
